# Measurements from PubChem BioAssay (EPA / NIEHS).
# Results filed as inconclusive are left out. Activity calls are given as the source filed them. The calls were made as follows, unless noted: active = hit-call score of the fitted dose curve at least 0.9, where 1 is the maximum; inactive = score below 0.9.
# How the values were obtained:
# [1] = CCTE_Deisenroth_AIME_384WELL_CTox_Active: Cytotoxicity Assessment (CTOX) in CCTE's 384-well Estrogen Receptor Transactivation Assay with AIME metabolic competence (metabolism positive), Deisenroth Lab (AID 2284037; active = hit-call score of the fitted dose curve at least 0.9, where 1 is the maximum;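 also: chemicals first conditioned 2 h by alginate-bound induced rat liver S9 before cells; activity means signal loss indicating cell death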)
# In short: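 Cytotoxicity in VM7Luc4E2 breast cells, 24 hour, measured as protease-substrate fluorescence loss, after 2-hour metabolic conditioning with induced rat hepatic S9 in alginate microspheres. Concentrations 0.002 - 200 uM, 10 points, bidirectional fitting.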
# [2] = CCTE_Shafer_MEA_acute_burst_percentage_std: CCTE's Neural Acute Assay for Standard Deviation of Burst Percentage, Shafer Lab (AID 2284018);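 also: fitted in the negative direction so actives lower burst percentage SD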
# In short: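 Value is percent change from baseline in the across-electrode SD of spikes-in-bursts percentage, wells with >/= 10 active electrodes. Acute 40-min exposure to 0.03-40 uM on DIV 13 or 15 rat cortical cultures, recorded at 37 C after 40-min baseline.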
# [3] = CCTE_Shafer_MEA_acute_per_network_burst_spike_number_std: CCTE's Neural Acute Assay for Standard Deviation of Number of Spikes in a Network Burst, Shafer Lab (AID 2284020);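 also: fitted for decrease in spike-number SD versus DMSO so actives lower it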
# In short: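 Spontaneous network activity of primary rat cortical neurons is recorded extracellularly before and after a 40-min compound exposure (0.03-40 uM) at 37 C. The endpoint is the well's percent change in burst spike-number SD.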
# [4] = CCTE_Shafer_MEA_acute_per_network_burst_electrodes_number_mean: CCTE's Neural Acute Assay for Mean Number of Electrodes in a Network Burst, Shafer Lab (AID 2284021);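 also: curves fitted for decreases only so hits reduce electrodes per burst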
# In short: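 Rat primary cortical neurons on 48-well MEAs, DIV 13 or 15, were treated at 0.03-40 uM. Spikes were detected at 8x rms noise and recorded at 37 C. The mean electrodes per network burst in a 40 min exposure recording was expressed as percent change from a 40 min baseline.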
# [5] = CCTE_Shafer_MEA_acute_network_burst_percentage: CCTE's Neural Acute Assay for Percentage of Network Bursts, Shafer Lab (AID 2284022);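 also: curves fitted for loss so actives lower network burst percentage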
# In short: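 Rat primary cortical neuron networks on 48-well MEA plates, DIV 13 or 15, treated acutely with compound (0.03-40 uM, at least three wells). Percent of spikes within network bursts compared between 40-min recordings before and during exposure at 37 C, expressed as percent change.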
# [6] = CCTE_Shafer_MEA_acute_cross_correlation_area: CCTE's Neural Acute Assay for Area of Cross Correlation, Shafer Lab (AID 2284024);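 also: curves fitted for loss of cross-correlation area so actives lower synchrony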
# In short: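 Rat primary cortical neurons on 48-well MEA, DIV 13 or 15; compounds 0.03-40 uM. Baseline and post-exposure 40 min recordings at 37 C; percent change in area under pooled inter-electrode cross-correlation near zero lag, relative to DMSO.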
# [7] = CCTE_Shafer_MEA_acute_synchrony_index: CCTE's Neural Acute Assay for Synchrony, Shafer Lab (AID 2284027);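 also: network synchrony index of spontaneous spiking in primary rat cortical neurons on MEAs; fitted for loss of signal so actives lower synchrony relative to DMSO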
# In short: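 Primary rat cortical neurons on 48-well MEAs, dosed at 0.03–40 uM on DIV 13 or 15. Spikes are recorded for 40 min at 37C before and after exposure, and synchrony index (0–1) is expressed as percent change from baseline per well.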
# [8] = biological target: Estrogen receptor (Homo sapiens) (UniProt P03372); assay: CCTE_Deisenroth_AIME_384WELL_LUC_Active: CCTE's 384-well Estrogen Receptor Transactivation Assay with AIME metabolic competence (ERTA luciferase; metabolism positive), Deisenroth Lab (AID 2284030; active = hit-call score of the fitted dose curve at least 0.9, where 1 is the maximum)
# In short: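 Chemicals (10-point, 0.002-200 uM) were first incubated 2 hours with alginate-immobilized induced male Sprague Dawley rat liver S9. The conditioned medium was then applied to VM7Luc4E2 cells for 24 hours, with ER luciferase induction read by luminescence relative to 17beta-estradiol.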
# [9] = CCTE_Shafer_MEA_dev_firing_rate_mean: CCTE's Neural Network Formation Assay for Mean Firing Rate, Shafer Lab (AID 2284031);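 as to AC50: curve fitted for loss of firing so AC50 reflects decreased mean firing rate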
# In short: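 Primary rat cortical neurons on 48-well MEA plates, exposed from plating day 0 with dosing renewed on DIV 5 and 9. Mean well firing rate over active electrodes, recorded days 5, 7, 9, 12, summarised as trapezoidal AUC.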
# [10] = CCTE_Shafer_MEA_dev_per_burst_spike_percent: CCTE's Neural Network Formation Assay for Percent of Spikes in a Burst, Shafer Lab (AID 2284032);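 as to AC50: fitted as a decrease in burst spike percentage below DMSO baseline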
# In short: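 Rat primary cortical neurons on 16-electrode MEA wells, dosed from plating day 0 for 12 days with renewal on DIV 5 and 9; spikes-in-bursts percentage averaged over bursting electrodes, collapsed as AUC across days 5, 7, 9, 12; loss direction versus DMSO.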
# Sequence of Estrogen receptor (Homo sapiens) (P03372 whole entry, looked up): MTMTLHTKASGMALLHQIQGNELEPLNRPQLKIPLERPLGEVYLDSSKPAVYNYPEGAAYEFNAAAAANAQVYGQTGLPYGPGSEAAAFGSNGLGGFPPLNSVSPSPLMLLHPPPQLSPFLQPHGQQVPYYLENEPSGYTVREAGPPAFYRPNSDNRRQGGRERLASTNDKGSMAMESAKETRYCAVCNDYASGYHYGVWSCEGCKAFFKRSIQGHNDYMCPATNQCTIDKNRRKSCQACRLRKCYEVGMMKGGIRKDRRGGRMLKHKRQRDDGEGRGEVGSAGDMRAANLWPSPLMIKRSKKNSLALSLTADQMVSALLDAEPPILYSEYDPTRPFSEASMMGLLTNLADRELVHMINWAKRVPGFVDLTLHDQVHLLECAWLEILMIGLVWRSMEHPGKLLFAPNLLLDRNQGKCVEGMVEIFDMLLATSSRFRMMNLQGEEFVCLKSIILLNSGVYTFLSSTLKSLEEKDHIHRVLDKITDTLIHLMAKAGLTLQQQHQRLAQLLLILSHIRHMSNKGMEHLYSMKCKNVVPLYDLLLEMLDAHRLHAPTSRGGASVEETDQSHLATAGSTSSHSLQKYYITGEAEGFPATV
structure (smiles),measurement,setting,value
CCCC1CCC(=O)O1 (configuration not stated),outcome,[1],inactive
CC(C)(COC(=O)c1ccccc1)COC(=O)c1ccccc1,outcome,[2],inactive
same,outcome,[3],inactive
same,outcome,[4],inactive
same,outcome,[5],inactive
same,outcome,[6],inactive
same,outcome,[7],inactive
OCCOCCOCCOCCO,AC50,[8],0.342 nM (active)
same,outcome,[1],inactive
OC[C@H]1O[C@H](O[C@]2(CCl)O[C@H](CCl)[C@@H](O)[C@@H]2O)[C@H](O)[C@@H](O)[C@H]1Cl,outcome,[2],inactive
same,outcome,[3],inactive
same,outcome,[4],inactive
same,outcome,[5],inactive
same,outcome,[6],inactive
same,outcome,[7],inactive
CCCCCCCCC=O,outcome,[2],inactive
same,outcome,[3],inactive
same,outcome,[4],inactive
same,outcome,[5],inactive
same,outcome,[6],inactive
same,outcome,[7],inactive
C=C[Si](OCC)(OCC)OCC,outcome,[2],inactive
same,outcome,[3],inactive
same,outcome,[4],inactive
same,outcome,[5],inactive
same,outcome,[6],inactive
same,outcome,[7],inactive
CC(=O)OCCOC(C)=O,outcome,[8],inactive
same,outcome,[1],inactive
CN(C)C(=N)N=C(N)N,outcome,[2],inactive
same,outcome,[3],inactive
same,outcome,[4],inactive
same,outcome,[5],inactive
same,outcome,[6],inactive
same,outcome,[7],inactive
same,outcome,[9],inactive
same,outcome,[10],inactive
CC1(C)C(=O)N(Br)C(=O)N1Cl,outcome,[1],inactive
C=CCOC(=O)CCC1CCCCC1,outcome,[2],inactive
same,outcome,[3],inactive
same,outcome,[4],inactive
same,outcome,[5],inactive
same,outcome,[6],inactive
same,outcome,[7],inactive
CCCCCCCCCCCCCC(=O)O,outcome,[8],inactive
same,outcome,[1],inactive
CN(C)CCCN,outcome,[8],inactive
same,outcome,[1],inactive
NCCCCCCN,outcome,[1],inactive
COc1cc(C=O)ccc1OC(=O)C(C)C,outcome,[2],inactive
same,AC50,[3],3.76 µM (active)
same,outcome,[4],inactive
same,outcome,[5],inactive
same,outcome,[6],inactive
same,outcome,[7],inactive
Nc1cc([N+](=O)[O-])ccc1O,outcome,[2],inactive
same,AC50,[3],0.226 µM (active)
same,outcome,[4],inactive
same,AC50,[5],15 µM (active)
same,outcome,[6],inactive
same,AC50,[7],22.6 µM (active)
CC1(C)[C@@H]2CC[C@@]1(C)[C@H](O)C2,outcome,[1],inactive
NCCCN1CCOCC1,outcome,[8],inactive
same,outcome,[1],inactive
N#Cc1ccc(CC(=NNC(=O)Nc2ccc(OC(F)(F)F)cc2)c2cccc(C(F)(F)F)c2)cc1,AC50,[9],363 nM (active)
same,AC50,[10],301 nM (active)
O=C(Cl)c1cccc(C(=O)Cl)c1,outcome,[1],inactive
CCCCCCCCCCCCCOS(=O)(=O)O,AC50,[1],156 µM (active)
O=C[C@@H](O)[C@H](O)[C@H](O)CO,outcome,[1],inactive
O=C(O)Cc1cccc2ccccc12,outcome,[1],inactive
CC[Si](OC(C)=O)(OC(C)=O)OC(C)=O,outcome,[2],inactive
same,outcome,[3],inactive
same,outcome,[4],inactive
same,outcome,[5],inactive
same,outcome,[6],inactive
same,outcome,[7],inactive
CCC(=O)OCc1ccccc1,outcome,[2],inactive
same,outcome,[3],inactive
same,outcome,[4],inactive
same,outcome,[5],inactive
same,AC50,[6],9.43 nM (active)
same,outcome,[7],inactive
Cc1cc(C2(c3cc(C)c(O)cc3C)OS(=O)(=O)c3ccccc32)c(C)cc1O,outcome,[2],inactive
same,outcome,[3],inactive
same,outcome,[4],inactive
same,outcome,[5],inactive
same,outcome,[6],inactive
same,outcome,[7],inactive
Cc1ccc(O)c(C(C)(C)C)c1,outcome,[1],inactive
NCCNCCN,outcome,[2],inactive
same,outcome,[3],inactive
same,outcome,[4],inactive
same,outcome,[5],inactive
same,outcome,[6],inactive
same,outcome,[7],inactive
same,outcome,[1],inactive
CC(C)=CCCC(C)CC=O (configuration not stated),outcome,[1],inactive
CC(=O)OCCC(C)CC(C)(C)C (configuration not stated),outcome,[2],inactive
same,outcome,[3],inactive
same,outcome,[4],inactive
same,outcome,[5],inactive
same,outcome,[6],inactive
same,outcome,[7],inactive
CCCCCCCCCC=O,outcome,[8],inactive
CCCCCOC(=O)CCC,outcome,[1],inactive
C[C@H]1C[C@@H]2[C@H]([C@@H](O)C[C@@]3(C)[C@H]2CC[C@]3(O)C(=O)CO)[C@@]2(C)C=CC(=O)C=C12,outcome,[2],inactive
same,outcome,[3],inactive
same,outcome,[4],inactive
same,outcome,[5],inactive
same,AC50,[6],4.5 nM (active)
same,outcome,[7],inactive
OC1OC[C@@H](O)[C@H](O)[C@H]1O (some centres not stated),AC50,[2],1.21 µM (active)
same,outcome,[3],inactive
same,outcome,[4],inactive
same,outcome,[5],inactive
same,outcome,[6],inactive
same,outcome,[7],inactive
same,outcome,[1],inactive
c1ccc2c(c1)c1cccc3ccc4cccc2c4c31,outcome,[9],inactive
same,outcome,[10],inactive
O=C(O)c1ccc([N+](=O)[O-])cc1,outcome,[1],inactive
CC(=O)[C@H]1CC[C@H]2[C@@H]3CC=C4C[C@@H](O)CC[C@]4(C)[C@H]3CC[C@]12C,outcome,[2],inactive
same,outcome,[3],inactive
same,outcome,[4],inactive
same,AC50,[5],0.0267 µM (active)
same,AC50,[6],3 nM (active)
same,AC50,[7],0.00409 µM (active)
